Assay outcomes: PubChem BioAssay, National Center for Advancing Translational Sciences (NCATS)
Sampled rows, rich in hits. Any-hit rate of the full collection: about 9.4%.
ELG1 DNA repair – qHTS screen for small molecules that inhibit ELG1-dependent DNA repair in human embryonic kidney (HEK293T) cells expressing luciferase-tagged ELG1; actives 2.3% (n = 330,000); Potency, µM (titrated, usually from 46.1 µM), for inactives: top-dose activity change, negative = inhibition, hits mostly inhibitors; HEK293T ELG1-luciferase reporter, luminescence, 16 h; DNA damage induced by 5-fluorouridine; further: on the % scale 0 is the no-effect control and ±100 the full control effect; nearly all actives have a fitted effect of over 55% in size
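Quantitative HTS, concentration-response format. 2,000 cells/well co-treated with 5-fluorouridine and compound, 16 hr in 5% CO2 at 37 °C; ONE-Glo luminescence read after 30 min.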
Rab9 promoter act – qHTS Assay for Rab9 Promoter Activators; Potency, µM (titrated, usually from 9.22 µM), inactives show top-dose activation, negative = inhibition, usual class: activators; Huh7 Rab9 promoter-luciferase reporter, luminescence, 24 h; AID 485297, 2010; actives 2.8% (n = 320,000); further: % of control where 0% means no effect; nearly all actives have a fitted effect of over 60% in size
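Huh7 cells stably carrying Rab9 promoter–luciferase reporter, plated 1500 cells/well, compound added after 2 h and incubated 24 h at 37 °C; luciferase luminescence then read after 10 min with detection reagent.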
FLuc counter – qHTS profiling assay for firefly luciferase inhibitor/activator using purifed enzyme and Km concentrations of substrates (counterscreen for miR-21 project); Potency, µM (doses to about 57.5 µM), for the others: at the highest dose activity change, negative = inhibition, hits mostly inhibitors; actives 6.9% (n = 360,000); purified FLuc, Km substrates, luminescence inhibition; AID 588342, 2011; Luciferin 4-monooxygenase (Photinus pyralis), P08659;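 further: plate controls were vehicle for no effect and reference inhibitor for full effect; nearly all actives have a fitted effect of over 55% in size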
Target sequence (P08659 whole entry, looked up): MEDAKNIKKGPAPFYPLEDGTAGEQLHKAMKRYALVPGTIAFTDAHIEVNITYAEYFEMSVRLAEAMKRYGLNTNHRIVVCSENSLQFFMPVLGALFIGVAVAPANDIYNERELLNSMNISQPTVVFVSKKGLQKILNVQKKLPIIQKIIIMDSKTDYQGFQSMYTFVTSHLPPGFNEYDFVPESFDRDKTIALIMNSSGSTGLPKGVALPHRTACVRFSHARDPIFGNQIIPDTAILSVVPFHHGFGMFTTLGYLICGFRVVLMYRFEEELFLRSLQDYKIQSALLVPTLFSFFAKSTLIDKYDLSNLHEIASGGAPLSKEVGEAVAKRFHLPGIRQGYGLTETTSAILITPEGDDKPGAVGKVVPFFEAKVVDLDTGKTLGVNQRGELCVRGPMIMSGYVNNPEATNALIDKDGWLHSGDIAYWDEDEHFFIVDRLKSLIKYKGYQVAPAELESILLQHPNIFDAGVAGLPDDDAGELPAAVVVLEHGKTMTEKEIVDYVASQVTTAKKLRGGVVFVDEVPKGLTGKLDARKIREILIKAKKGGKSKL
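Purified P. pyralis luciferase, 10 nM final, with Km-level 10 uM D-luciferin and 10 uM ATP in 50 mM Tris acetate pH 7.5, 10 mM Mg acetate, 0.01% Tween-20, 0.05% BSA; 6-point qHTS titration about 60 µM downward; luminescence read.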
NPC1 prom act – qHTS Assay for NPC1 Promoter Activators; Huh7 NPC1 promoter luciferase reporter, 24 h; Potency, µM (series often up to 9.22 µM), without a hit: at the highest dose activation, usual class: activators; actives 2.4% (n = 320,000); further: % of control where 0% means no effect; nearly all actives have a fitted effect of over 60% in size
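Readout is luciferase luminescence, reflecting NPC1 promoter activation in stably transfected Huh7 cells after 24 h compound exposure at 37 °C in reduced-serum medium with 10% FBS.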
ELG1 genotox – qHTS screen for small molecules that induce genotoxicity in human embryonic kidney (HEK293T) cells expressing luciferase-tagged ELG1 | HEK293T ELG1-luciferase reporter, luminescence, 16 h | Potency, µM (highest dose often 46 µM), for inactives: at the highest dose activity change, positive = activation, most hits filed as activators | actives 1.3% (n = 330,000) | AID 504466, 2011; further: % of control where 0% means no effect; nearly all actives have a fitted effect of over 60% in size
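DMSO vehicle served as control against compound-treated ELG1-luciferase HEK293T cells; exposure lasted 16 hr at 37 °C and 5% CO2, followed by ONE-Glo luminescence detection after 30 min.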
SMN2 splice enh – qHTS Assay for Enhancers of SMN2 Splice Variant Expression; HEK293 SMN2-luciferase splicing reporter, luminescence, 30-36 h; Potency, µM (titrated, usually from 46.1 µM), without a hit: top-dose activity change, positive = activation, hits mostly activators; actives 2.8% (n = 210,000); AID 1458, 2008; further: % of control where 0% means no effect; nearly all actives have a fitted effect of over 55% in size
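HEK293 cells carry an SMN2 […]–luciferase reporter in which exon 7 inclusion puts luciferase in frame. Cells were plated 10-12 h before compound addition, then incubated 30-36 h at 37C. ONE-Glo luminescence was read; sodium butyrate at 4.5 mM final served as control.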
An asterisk follows results filed as active; u = inconclusive; x = no result given; [ ] = remark or other dose. The call rests on the fitted dose curve; in most records, active means well fitted curve in the direction sought with a large enough effect; inconclusive means small, poorly fitted or top-dose-only effect, or another doubt; inactive means no such curve, though single readings can be large; an effect the other way counts as inactive or inconclusive. Potency means the concentration at half of the fitted maximal effect.

SMILES	ELG1 DNA repair	Rab9 promoter act	FLuc counter	NPC1 prom act	ELG1 genotox	SMN2 splice enh
O=C(CSc1nnc2scc(-c3ccccc3)n12)Nc1ccc2c(c1)OCCO2	u	-2%	2%	1%	0%	u
CCN(C[C@H]1N[C@@](Cc2ccccc2)(C(=O)OC)[C@H]2C(=O)N(Cc3ccccc3)C(=O)[C@@H]12)C(=O)c1ccccc1	14%	x	x	x	0%	x
Cc1cccc(C(=O)n2c(=S)nc3cc(C)ccn32)c1	u	0.25µM*	0.19µM*	0.56µM*	0.46µM*	x
Cc1ccc(C(=O)Nc2ncc(C)s2)o1	u	4µM*	11µM*	3.2µM*	u	13µM*
CN1CCc2nc(N)nc(-c3nc(N)nc4c3CN(C)CC4)c2C1	x	x	x	x	x	-8%[9.22 µM]
Cc1ccccc1C(c1c(C)n(C)n(-c2ccccc2)c1=O)c1c(C)n(C)n(-c2ccccc2)c1=O	x	x	-3%	x	x	0%
Cc1ccc(/C=C/C(=O)Nn2cnnc2)cc1	-4%	-9%	5.4µM*	-5%	9%	-6%
C/C=C/C(=O)N1CC2(CC(c3cccc(NC(=O)COc4ccc(Cl)cc4)c3)=NO2)C[C@@H]1C(N)=O (stereo partly drawn)	u	-6%	19µM*	u	-4%	x
COc1ccc(NC(=O)CN(c2cccc(C)c2C)S(=O)(=O)c2ccccc2)cc1OC	x	x	-10%	x	x	-9%
COc1ccc2[nH]cc(CCN=C(NC(=O)c3ccccc3F)Nc3nc(C)cc(C)n3)c2c1	x	x	1%	x	x	35µM*
N#CC1=C(N)Oc2c(ccc3ccccc23)C1c1ccsc1 (stereo not drawn)	u	-23%	u	-5%	15µM*	-29%
Nc1ccc(C(=O)Nc2ccccc2C(=O)O)cc1	u	20%	6µM*	24%	u	-13%
Cc1sc2nc(-c3ccc(Br)cc3)oc(=O)c2c1C	17%	7%	2.7µM*	u	-3%	x
C/C(=N\Nc1ccccc1C)c1cccnc1	-7%	4%	17µM*	2%	11%	x
COc1ccc(S(=O)(=O)N(CC(=O)N2CCN(c3ccccc3OC)CC2)c2ccccc2)cc1	21µM*	2%	-5%	7%	-21%	-45%
Clc1cccc(-c2nc(NCc3cccnc3)c3ccccc3n2)c1	7.3µM*	0%	1%	0%	-1%	-1%
O=C(NNC(=O)c1cc2ccccc2cc1O)NC1CCCCC1	14%	16%	-3%	9%	3%	x
Cc1ccc2oc(-c3cc(NC(=O)c4ccc5c(c4)OCCO5)cc(C)c3O)nc2c1	x	x	u	x	x	-2%
CCc1ccc(OCC(=O)Nc2ccc3oc(-c4ccc(OC)cc4)nc3c2)cc1	x	x	0%	x	x	12%
O=C(Nc1ccc2c(c1)nc1n2CCOC1)c1ccco1	u	4µM*	13µM*	1.3µM*	u	u
COc1ccc(-c2cc3cccc(OC)c3oc2=O)cc1	u	0.5µM*	0.6µM*	0.45µM*	u	x
Cc1ccc(/C(O)=C/C(=O)C(=O)NC23CC4CC(CC(C4)C2)C3)cc1	u	3.2µM*	17µM*	u	6%	x
CC(O)c1nc2ccccc2n1Cc1nnc(-c2ccc(Cl)cc2)o1 (stereo not drawn)	u	16%	17µM*	8%	11%	-25%
O=C(c1ccccc1)N1CCC(c2nc3ccccc3o2)CC1	x	x	-2%	x	x	x
Clc1ccc(Cn2nnc(-c3ccccc3)n2)cc1	u	13%	u	10%	14%	29%
SMILES	ELG1 DNA repair	Rab9 promoter act	FLuc counter	NPC1 prom act	ELG1 genotox	SMN2 splice enh
CC(=O)N=Cc1c(C)c(C#N)c(=O)n(C)c1O	18%	6%	-18%	-3%	5%	-6%
CCc1ccc(/C=c2\s/c(=C\C(=O)C(C)(C)C)[nH]c2=O)cc1	u	-4%	u	12%	-13%	10%
CCc1ccc(-c2nc(CSCC(=O)N3CCN(c4ncccn4)CC3)c(C)o2)cc1	15µM*	-2%	-17%	0%	-13%	-81%
Cc1ccc(-c2nn3c(C)nnc3c3ccccc23)cc1S(=O)(=O)N(C)CCO	u	-1%	1%	-3%	18µM*	u
CCc1ccc(N2C(=O)CS(=O)(=O)C23C(=O)N(Cc2ccccc2)c2ccccc23)cc1 (stereo not drawn)	x	x	-9%	x	x	x
O=C(Cc1nc2ccccc2[nH]1)c1ccc(Br)cc1	u	u	21µM*	29%	9%	u
Cn1nc(C(F)(F)F)cc1C(=O)Nc1ccc(-c2ccno2)cc1	13µM*	-2%	-8%	-10%	-15%	x
COc1ccc(C(=O)N/N=C/c2sc3ccccc3c2O)cc1	u	-42%	13µM*	-30%	u	-95%
CCn1c(SCC(=O)N2CCN(c3ccccc3)CC2)nc2c(c1=O)SC(C)C2 (stereo not drawn)	23µM*	5%	0%	-1%	-5%	-33%
COC(=O)C(C)Oc1ccc2c(c1)O/C(=C\c1ccco1)C2=O (stereo not drawn)	1%	-8%	3µM*	-5%	0%	x
CCN1CCN(C(=O)/C(C#N)=C/c2ccc(OC(F)F)cc2)CC1	-7%	2%	-1%	-1%	0%	0%
COc1ccccc1OCC(=O)Nc1cccc(S(=O)(=O)NC2=NCCCCC2)c1	6%	0%	-13%	-1%	0%	x
Brc1ccc2oc3c(N4CCOCC4)ncnc3c2c1	u	u	15µM*	u	15%	19%
O=C(Nc1cccc(-c2nc3ccccc3[nH]2)c1)c1ccccc1F	x	x	11µM*	x	x	-18%
O=C1NC(c2ccccc2Cl)=N/C1=C/c1ccco1	u	u	0.3µM*	9%	u	x
O=C(Nc1ccc(Cl)c(NC(=O)c2cccs2)c1)c1ccco1	-13%	1%	u	-3%	-8%	x
CCOC(=O)C(=CNc1ccc(C)cc1C)C(=O)OCC	1%	-7%	15µM*	-1%	-2%	2%
O=C(Cn1ccc(C(F)(F)F)n1)N/N=C/c1ccc2c(c1)OCO2	u	6%	19µM*	23%	u	x
CCCOc1cccc(C(=O)Nc2ccc(-c3nc4ccccc4s3)c(Cl)c2)c1	x	x	-9%	x	x	11%
COc1cc(/C=C2/C(=N)N3C(=NC2=O)SN=C3S(C)(=O)=O)ccc1OS(=O)(=O)c1ccccc1	u	-2%	-13%	1%	8%	x
